Experimental data taken from PubChem BioAssay (NCI).
The panel holds about 83,000 compounds, 20% with a hit somewhere; the sample as a whole holds those more often.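 Testing used 96-well plates and a 48-hour single-concentration exposure. Example: -40 means 40% of the starting cells died.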 The source made the active and inactive calls.

System: LOX IMVI melanoma
Test: NCI-60 one-dose screen, 48 h (100 = growth as untreated, 0 = no growth, -100 = all killed)
Conditions: 10 µM unless noted
Procedure: Growth inhibition of the LOX IMVI human tumor cell line is measured as a screen for anti-cancer activity. Cells are grown in 96 well plates and exposed to the test compound for 48 hours. Compounds are tested at a single concentration, which is 10^-5 M for most compounds. The reported endpoint is percent growth (GI% or GIPRCNT), where numbers from 0 - 100% represent growth inhibition, and numbers from -100% - 0 represent cell death. For example, a value of 40 represents 60% growth inhibition. A value of 0 means no net growth occurred over the course of the experiment. A value of -40 indicates 40% of cells at the beginning of the experiment died by the end of the experiment. A value of -100 means all cells are dead at the end of the experiment.
NCI-60 Human Tumor Cell Lines Screen was performed using the standard one-dose NCI protocol, which is described in more detail at https://dtp.cancer.gov/discovery_development/nci-60/default.htm.
Compounds with GIPRCNT values below 10 were considered active. Activity score was based on GIPRCNT using the following formula: […]
Score is 0 for GIPRCNT values of 100 or above, 50 for GIPRCNT values of 0, and 100 for GIPRCNT values of -100.

SMILES	growth
O=C1C=CC(=O)N1c1ccc2c(c1)Cc1cc(F)ccc1-2	104% (inactive)
COc1cc(-c2nc3cc(Cl)c(Cl)cc3[nH]2)ccc1OCC(=O)N=Nc1c(O)[nH]c2ccccc12	-100% (active)
COc1ccc(C2CC(c3ccc(Cl)cc3)=NN2/C=C2\SC(=S)N(NC(=O)Cc3ccccc3Nc3c(Cl)cccc3Cl)C2=O)cc1 (stereo not given)	26.9% (inactive)
CN1CCN(Cc2ccc(NC(=O)c3cncc(C#Cc4cncn5ccnc45)c3)cc2C(F)(F)F)CC1	4.74% (active)
COc1ccc2nc(NC(=O)CSc3nnc4n3S(=O)(=O)c3ccccc3N4c3ccccc3)sc2c1	85.5% (inactive)
COc1ccc(/C=C2\Oc3cc(OCCCCN4CCCC4)ccc3C2=O)cc1	-84.7% (active)
CN1CCN(c2nc(NCCCCNc3ccnc4cc(Cl)ccc34)c3ccccc3n2)CC1	2.66% (active)
Cc1ccc2c(C(C[N+](=O)[O-])c3ccccc3)c(-c3ccccc3)[nH]c2c1 (stereo not given)	28.5% [9.5 µM] (inactive)
CC(C)(C)N1CCC1CN (stereo not given)	109% (inactive)
O=C(CCl)Oc1ccc(-c2ccccc2)c(Br)c1	97% (inactive)
CC(C)CSc1nc(N)nc2c1ncn2C1OC(CO)C(O)C1O (stereo not given)	95.3% (inactive)
CC/C=C\C[C@H](O)C/C=C1/C(=O)C=C[C@@]1(C)C/C=C\CCCC(=O)OC	94.3% (inactive)
C=CC(=O)Nc1cccc(Nc2nc(SC)nc(-c3cccc([N+](=O)[O-])c3)c2C#N)c1	46.1% (inactive)
O=C(N=Nc1c(O)[nH]c2ccccc12)c1cc(-c2ccccc2)on1	95.9% (inactive)
CN1CCN(CCCOc2cccc3nc(Nc4ccc(Cl)c(F)c4)ccc23)CC1	-96.1% (active)
O=C(O)COc1ccc(Cl)cc1C1CCCCC1	106% (inactive)
Cc1cc(C)c2nc3nc(C)cc(C)c3c(N)c2c1	7.77% (active)
COc1ccc(-c2nc3ccc(-c4nc5ccc(N6CCN(C)CC6)cc5[nH]4)cc3[nH]2)cc1OC	43.9% (inactive)
Cc1nc2ccccc2n1C(=O)C[C@@H]1NC(=S)NC1=O	95.3% (inactive)
Cn1c(=O)[nH]c(=O)c2nc(CCC(=O)NCCC(=O)O)c(=O)[nH]c21	98.6% (inactive)

SMILES	growth
O=C1C=C(OCC=C(Cl)Cl)C(=O)c2ccccc21	28.8% (inactive)
O=C1c2cc3c(cc2-c2c1c1ccc(F)cc1c(=O)n2C[C@H](O)[C@@H](O)[C@H](O)CO)OCO3	-30.4% (active)
Cc1nc(/N=C(\N)NC(=O)Nc2cccc([N+](=O)[O-])c2)sc1C	71.7% (inactive)
CN1CCN=C1c1ccc(NC(=O)c2ccc(C(=O)Nc3ccc(C4=NCCN4C)cc3)cc2)cc1	94.2% (inactive)
CCc1nnc(CNc2ccc(Cl)cc2)o1	91.2% (inactive)
CCCCn1c(-c2ccc(C(=O)O/N=C(\N)c3ccc4ccccc4c3)cc2)nc(-c2ccccc2)c1-c1ccccc1	3.13% (active)
CCCOc1cc2ccccc2cc1C(=O)Nc1nc(NC)c2c(ccc3nccc32)[nH]1	-81% (active)
COC[C@H](C)n1c(C2CCOCC2)nc2cnc3cc(-c4c(C)noc4C)c(OC)cc3c21	27% (inactive)
Fc1ccc(CNc2cccc3[nH]c(C(F)(F)F)nc23)cc1	99.4% (inactive)
CCOC(=O)C(C)(C#N)C1C=CCCC1 (stereo not given)	96.1% (inactive)
COc1cc2c(cc1-c1c(C)noc1C)ncc1nc(C3CCC(F)(F)CC3)n([C@H](C)COC(F)F)c12	14.8% (inactive)
COc1ccc(C(=O)COc2ccc(/C=C3\Oc4ccc(OC)cc4C3=O)cc2)cc1	77.3% (inactive)
COc1ccccc1NS(=O)(=O)c1ccc2oc(SC(C)C)nc2c1	146% (inactive)
COc1cccc(-c2nc3sccn3c2-c2ccnc(NCCCNS(=O)(=O)c3cccc(Cl)c3)c2)c1	35.6% (inactive)
COCCNc1ccc2c3c(cccc13)C(=O)N(CCN(C)C)C2=O	2.86% (active)
CC(C)(C)CC(C)(C)c1ccc(OCCOCC[N+](C)(C)Cc2ccccc2)cc1	-29.4% (active)
C=C(C)C(=O)Nc1ccc(NC(C)C)cc1	114% (inactive)
COc1cc2nc(N3CCCC3)nc(NCc3ccccc3)c2cc1OC	10% (inactive)
Cc1nn(-c2ccc(F)cc2)c2ncnc(Oc3ccc(NC(=O)Nc4ccc(Cl)c(C(F)(F)F)c4)cc3)c12	99.4% (inactive)
O=C(COc1ccc(-c2nc3cc(Cl)c(Cl)cc3[nH]2)cc1)N=Nc1c(O)[nH]c2ccccc12	6.14% (active)
